Compounds with a hit are over-represented: about 19% of the library has one in this group of screens.
TDP1 cell noCPT: qHTS for Inhibitors of human tyrosyl-DNA phosphodiesterase 1 (TDP1): qHTS in cells in absence of CPT. DT40 Tdp1-/- hTDP1 cells, no CPT, ATP luminescence, 48 h. Potency, µM (top dose mostly 46.2 µM), for the others: at the highest dose activity change, negative = growth inhibition, usual class: inhibitors. hit rate 15% among 420,000. AID 686978, 2013; also: potency is read from the fitted curve at half-maximal effect; nearly all actives have a fitted effect of over 55% in size
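Stably hTDP1-transfected Tdp1-null chicken DT40 cells were treated with library compounds minus camptothecin and grown for at least 48 hr at 37 °C, after which cellular ATP was quantified by luminescence.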
IL1B secr inh: inhibitors of inflammasome signaling (IL-1 beta secretion); THP-1 LPS/ATP IL-1B secretion, AlphaLISA, 16 h; hits give low values; activity change, % at 57.5 µM; hit rate 4.7% among 360,000; AID 743279; in the data active = activity change below about -50%; inconclusive = mostly about -30% to -49%
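THP-1 cells pretreated 1 hr with compounds (up to 57.5 uM final), then stimulated with LPS (250 ng/mL final) plus ATP (1.25 mM final); secreted IL-1B measured by AlphaLISA after 16 hr, decreased signal indicating inhibition.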
HT1080 IDH1KD tx: toxicity to HT-1080 IDH1 knockdown cells (counter line); AID 686971; Potency, µM (highest dose often 46.1 µM), for the others: at the highest dose activity, negative = toxicity, hits mostly cytotoxic; hit rate 2% among 360,000; HT-1080 IDH1 knockdown viability, ATP luminescence, 48 h;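 also: potency is read from the fitted curve at half-maximal effect; 0% = DMSO wells and -100% = cell-free medium wells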
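Using the IDH1-knockdown HT-1080 line run in the same batch and compound series as the NT line, viability after 48 h at 37 °C was determined by CellTiter-Glo luminescence and expressed as % activity.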
HT1080NT lethal: kills 2HG-producing HT-1080-NT fibrosarcoma cells; HT-1080-NT fibrosarcoma viability, CellTiter-Glo ATP luminescence, 48 h; AID 686970; Potency, µM (top dose mostly 46.1 µM), without a hit: at the highest dose activity, negative = less viability, hits mostly cytotoxic; hit rate 1.6% among 360,000;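 also: NT is the 2HG producing partner of a matched IDH1 knockdown line; potency is read from the fitted curve at half-maximal effect; 0% = DMSO-treated cells and -100% = media-only wells without cells; nearly all actives have a fitted effect of over 55% in size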
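Viability of the 2HG-overproducing fibrosarcoma line after 48 hours of compound exposure at 37 degrees C was determined by luminescence with CellTiter-Glo, and concentration-effect curves were then fitted and categorized.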
TDP1 cell CPT: DT40-hTDP1 cell growth loss with CPT. chicken DT40 Tdp1-/-;hTDP1 cells + 20 nM CPT, ATP luminescence, 48 h. Potency, µM (highest dose often 46.2 µM), inactives show at the top dose activity change, negative = growth inhibition, usual class: inhibitors. hit rate 12% among 420,000. AID 686979; also: potency is read from the fitted curve at half-maximal effect; nearly all actives have a fitted effect of over 55% in size
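Chicken DT40 Tdp1-/- cells stably complemented with human TDP1 were seeded at 400 cells/well in medium containing 20 nM camptothecin, exposed to pin-transferred compounds, and grown at 37 °C for at least 48 hr. Viability was read as ATP luminescence.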
An asterisk follows results filed as active; ? = inconclusive; / = no result given; [ ] = dose if it differs, or a comment. Unless noted, calls follow the shape of the dose curve; as a rule, active = well fitted curve in the direction sought with a large enough effect; inconclusive = small, poorly fitted or top-dose-only effect, or another doubt; inactive = no such curve, though single readings can be large; an effect the other way counts as inactive or inconclusive. Unless noted, % is scaled to controls: 0 for no effect and ±100 for the full control effect.

SMILES	TDP1 cell noCPT	IL1B secr inh	HT1080 IDH1KD tx	HT1080NT lethal	TDP1 cell CPT
CC(C)CC(COCc1ccc([N+](=O)[O-])cc1)N1CCN(C(=O)c2ccc(C(F)(F)F)cc2)CCC1=O (centres undefined)	?	?	-11%	-4%	18µM*
CCCN(C(=O)CCn1cnc2onc(-c3ccc(F)cc3)c2c1=O)c1ccccc1C	16µM*	/	/	/	18µM*
Cc1ccc(-n2nnnc2SCC(=O)Nc2ccc(N3CCN(C)CC3)cc2)c(C)c1	18µM*	1	-1%	-23%	?
COc1ccc(-c2cc3ccc(O)c(CN4CCC(C)CC4)c3oc2=O)cc1OC	?	/	/	/	-17%
CCCc1nc2oc3c(NCCCN(C)C)ncnc3c2c2c1CCCC2	?	/	?	-24%	?
COc1cccc(C(=O)Nc2c3c(nn2-c2ccc(Cl)cc2)CS(=O)(=O)C3)c1	?	/	/	/	-19%
COC(=O)c1c(NC(=O)COC(=O)C2CCC2)sc(C)c1C	3%	35	5%	13%	16%
CC1CCCC(C)N1C(=O)COC(=O)CCC1CCCC1 (centres undefined)	-18%	-2	-12%	-3%	-11%
COC(=O)C[C@H]1C[C@H]2c3cc(NC(=O)Nc4ccc(C(F)(F)F)cc4)ccc3O[C@H]2[C@@H](CO)O1	26µM*	-4	-8%	-9%	?
Cn1nc(-c2cccnc2)nc2c(=O)n(C)c(=O)nc1-2	1.3µM*	/	/	/	1.1µM*
O=C(CN1C(=O)COc2ccccc21)N(Cc1cccnc1)Cc1ccccc1F	-24%	11	-16%	0%	-27%
Cc1ccccc1OCC(=O)Nc1ccccc1-c1ccccc1	6.5µM*	37	-3%	-1%	-16%
O=C(Nc1cccc(S(=O)(=O)N2CCCCCC2)c1)c1ccc(=O)[nH]c1	18µM*	61	3%	10%	?
CC(=O)N1CCc2c(sc(NC(=O)c3ccc(S(=O)(=O)N(C)CC4CCCO4)cc3)c2C(N)=O)C1 (centres undefined)	?	12	12%	11%	?
CC(=O)Oc1c(Cl)cc(Cl)cc1/C=C/c1ccc2ccccc2n1	-6%	-66*	?	-4%[9.24 µM]	?
CC(C)c1ccc(/C=C/C(=O)Nc2ccc(CN3CCOCC3)cc2)cc1	13µM*	-94*	?	?	8.2µM*
Cc1cc(N/N=C/c2ccc(O)cc2O)nc(-c2ccccc2O)n1	?	-77*	?	?	?
O=C(NCc1nnc(SCC(=O)N2CCN(c3ccccc3)CC2)o1)c1ccc(F)cc1	21µM*	51	-9%	-1%	?
CCn1c(SCC(=O)Nc2ccc(C(C)=O)cc2)nc2nc3c(cc2c1=O)CCCC3	?	-55*	-9%	6%	?
COc1ccc(CCNC(=O)C2CCCN2C(=O)Nc2cccc(C(C)=O)c2)cc1OC (centres undefined)	-4%	4	9%	10%	-1%
Cc1nn2c(COc3ccc(NC(=O)c4ccccc4Cl)cc3)nnc2c2ccccc12	23µM*	?	15µM*	?	18µM*
COC(=O)C1=C(C)N(c2ccc(OC)cc2)C(C)=C(C(=O)OC)C1c1ccc(OC)cc1	16µM*	-2	-16%	-1%	8.2µM*
C[N+]1(CCC(=O)c2ccccc2)CCCCC1	2.6µM*	6	7%	19%	3.3µM*
CC(=O)Oc1ccccc1N(C(C)=O)S(=O)(=O)c1ccc(C)cc1	-2%	0	-3%	-6%	-12%
C=CCNC(=S)Nc1ccccc1-c1nnc2n1CCCCC2	-3%	15	12%	1%	2%
Cc1cccc(COc2ccccc2C(=O)OCC(=O)N(C)c2c(N)n(Cc3ccccc3)c(=O)[nH]c2=O)c1	?	-15	-12%	-3%	?
O=C(COc1ccccc1)Nc1ccccc1F	-11%	-1	10%	22%	25%

Screening results deposited in PubChem BioAssay by National Center for Advancing Translational Sciences (NCATS).
